Experimental data as given in PubChem BioAssay AID1159580 (chemical genetic matrix, 2015).
Among all 5,500 compounds or so, about 2,000 (36%) were called active. Another 18% or so got no clear call; they are omitted. Rule as the data show it: active = normalized growth mostly below about 0.91 (no sharp cut-off); inconclusive = no clear call, values can overlap the other calls; inactive = mostly above about 0.92. This is one part of the list.

Test: chemical genetic growth profiling, strain panel (AID 1159580);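 also: tested at 20 µM; growth read once vehicle control cultures reached saturation at 30 °C; 1 = growth at the plate median or of vehicle wells; lower values mean less growth of the strain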
Conditions: growth OD

Measured: normalized growth

COc1ccc(C(=O)CC(=O)c2ccc(C(C)(C)C)cc2)cc1
active: S. cerevisiae deletion strains, locus YLR262C, strain YPT6 (second series), stronger effect = lower value 0.801
inactive: S. cerevisiae deletion strains, locus YJR075W, strain HOC1, stronger effect = lower value 0.936 | S. cerevisiae deletion strains, locus YKL009W, strain mrt4, stronger effect = lower value 1.02 | S. cerevisiae deletion strains, locus YKL068W, stronger effect = lower value 0.996 | S. cerevisiae deletion strains, locus YKL085W, strain MDH1 (second series), stronger effect = lower value 0.989 | S. cerevisiae deletion strains, locus YKL085W, strain MDH1, stronger effect = lower value 0.989 | S. cerevisiae deletion strains, locus YKL160W, strain elf1, stronger effect = lower value 0.982 | S. cerevisiae deletion strains, locus YKL190W, strain CNB1, stronger effect = lower value 0.986 | S. cerevisiae deletion strains, locus YKR001C, strain vps1, stronger effect = lower value 1 | S. cerevisiae deletion strains, locus YKR026C, strain gcn3, stronger effect = lower value 0.988 | S. cerevisiae deletion strains, locus YKR091W, strain srl3, stronger effect = lower value 0.99 | S. cerevisiae deletion strains, locus YLL001W, strain dnm1, stronger effect = lower value 0.998 | S. cerevisiae deletion strains, locus YLL026W, stronger effect = lower value 0.998 | S. cerevisiae deletion strains, locus YLL041C, strain sdh2, stronger effect = lower value 0.972 | S. cerevisiae deletion strains, locus YLR027C, strain aat2, stronger effect = lower value 0.988 | S. cerevisiae deletion strains, locus YLR039C, strain RIC1, stronger effect = lower value 0.884 | S. cerevisiae deletion strains, locus YLR058C, strain SHM2, stronger effect = lower value 1.01 | S. cerevisiae deletion strains, locus YLR102C, strain apc9, stronger effect = lower value 1 | S. cerevisiae deletion strains, locus YLR113W, strain HOG1, stronger effect = lower value 0.969 | S. cerevisiae deletion strains, locus YLR221C, strain rsa3, stronger effect = lower value 0.937 | S. cerevisiae deletion strains, locus YLR258W, strain gsy2, stronger effect = lower value 0.971 | S. cerevisiae deletion strains, locus YLR262C, strain YPT6, stronger effect = lower value 0.903 | S. cerevisiae deletion strains, locus YLR268W, strain sec22, stronger effect = lower value 1 | S. cerevisiae deletion strains, locus YLR320W, strain mms22, stronger effect = lower value 0.956 | S. cerevisiae deletion strains, locus YLR330W, strain CHS5, stronger effect = lower value 1 | S. cerevisiae deletion strains, locus YLR342W, strain FKS1 (second series), stronger effect = lower value 1.1 | S. cerevisiae deletion strains, locus YLR342W, strain FKS1, stronger effect = lower value 0.992 | S. cerevisiae deletion strains, locus YLR357W, strain rsc2, stronger effect = lower value 1.03 | S. cerevisiae deletion strains, locus YLR370C, strain arc18, stronger effect = lower value 1 | S. cerevisiae deletion strains, locus YLR371W, strain rom2, stronger effect = lower value 1.01 | S. cerevisiae deletion strains, locus YLR384C, strain iki3, stronger effect = lower value 1.01 | S. cerevisiae deletion strains, locus YLR418C, strain cdc73, stronger effect = lower value 0.952 | S. cerevisiae deletion strains, locus YML016C, strain PPZ1, stronger effect = lower value 1 | S. cerevisiae deletion strains, locus YML032C, strain rad52, stronger effect = lower value 1 | S. cerevisiae deletion strains, locus YML120C, strain ndi1, stronger effect = lower value 1 | S. cerevisiae deletion strains, locus YML124C, strain tub3, stronger effect = lower value 1 | S. cerevisiae deletion strains, locus YMR058W, strain fet3, stronger effect = lower value 0.996 | S. cerevisiae deletion strains, locus YMR078C, strain ctf18, stronger effect = lower value 1.01 | S. cerevisiae deletion strains, locus YMR125W, strain sto1, stronger effect = lower value 0.977 | S. cerevisiae deletion strains, locus YMR129W, stronger effect = lower value 0.983 | S. cerevisiae deletion strains, locus YMR205C, strain PFK2, stronger effect = lower value 0.97 | S. cerevisiae deletion strains, locus YMR223W, strain ubp8, stronger effect = lower value 1 | S. cerevisiae deletion strains, locus YMR231W, strain pep5, stronger effect = lower value 1.02 | S. cerevisiae deletion strains, locus YMR263W, strain SAP30, stronger effect = lower value 0.988 | S. cerevisiae deletion strains, locus YMR307W, strain GAS1, stronger effect = lower value 0.746 | S. cerevisiae deletion strains, locus YNL067W, strain RPL9B, stronger effect = lower value 0.912 | S. cerevisiae deletion strains, locus YNL071W, strain lat1, stronger effect = lower value 0.998 | S. cerevisiae deletion strains, locus YNL128W, strain TEP1, stronger effect = lower value 0.98 | S. cerevisiae deletion strains, locus YNL153C, strain GIM3, stronger effect = lower value 0.996 | S. cerevisiae deletion strains, locus YNL183C, strain NPR1, stronger effect = lower value 0.958 | S. cerevisiae deletion strains, locus YNL209W, strain ssb2, stronger effect = lower value 1.02 | S. cerevisiae deletion strains, locus YNL233W, strain BNI4, stronger effect = lower value 0.995 | S. cerevisiae deletion strains, locus YNL248C, strain rpa49, stronger effect = lower value 0.963 | S. cerevisiae deletion strains, locus YNL250W, strain rad50, stronger effect = lower value 0.993 | S. cerevisiae deletion strains, locus YNL271C, strain bni1, stronger effect = lower value 1 | S. cerevisiae deletion strains, locus YNL298W, strain CLA4, stronger effect = lower value 1.02 | S. cerevisiae deletion strains, locus YNL307C, strain MCK1, stronger effect = lower value 1.01 | S. cerevisiae deletion strains, locus YNL322C, strain KRE1 (second series), stronger effect = lower value 1.01 | S. cerevisiae deletion strains, locus YNL322C, strain KRE1, stronger effect = lower value 0.994 | S. cerevisiae deletion strains, locus YNR049C, strain mso1, stronger effect = lower value 0.987 | S. cerevisiae deletion strains, locus YNR052C, strain pop2, stronger effect = lower value 1.01 | S. cerevisiae deletion strains, locus YOL006C, strain TOP1, stronger effect = lower value 0.82 | S. cerevisiae deletion strains, locus YOL012C, strain htz1 1.06 | S. cerevisiae deletion strains, locus YOL147C, strain pex11, stronger effect = lower value 1 | S. cerevisiae deletion strains, locus YOR001W, strain rrp6, stronger effect = lower value 0.979 | S. cerevisiae deletion strains, locus YOR061W, strain CKA2, stronger effect = lower value 1 | S. cerevisiae deletion strains, locus YOR069W, strain VPS5, stronger effect = lower value 1 | S. cerevisiae deletion strains, locus YOR070C, strain gyp1, stronger effect = lower value 0.986 | S. cerevisiae deletion strains, locus YOR080W, strain dia2, stronger effect = lower value 1.01 | S. cerevisiae deletion strains, locus YOR083W, strain WHI5, stronger effect = lower value 0.98 | S. cerevisiae deletion strains, locus YOR106W, strain vam3, stronger effect = lower value 0.904 | S. cerevisiae deletion strains, locus YOR136W, strain idh2, stronger effect = lower value 0.99 | S. cerevisiae deletion strains, locus YOR144C, strain elg1, stronger effect = lower value 1 | S. cerevisiae deletion strains, locus YOR184W, strain ser1, stronger effect = lower value 0.955 | S. cerevisiae deletion strains, locus YOR231W, strain MKK1, stronger effect = lower value 1.01 | S. cerevisiae deletion strains, locus YOR265W, strain rbl2, stronger effect = lower value 0.998 | S. cerevisiae deletion strains, locus YOR270C, strain vph1, stronger effect = lower value 0.827 | S. cerevisiae deletion strains, locus YOR290C, strain snf2, stronger effect = lower value 0.991 | S. cerevisiae deletion strains, locus YOR316C, strain cot1, stronger effect = lower value 1 | S. cerevisiae deletion strains, locus YPL051W, strain arl3, stronger effect = lower value 0.992 | S. cerevisiae deletion strains, locus YPL055C, strain LGE1, stronger effect = lower value 0.88 | S. cerevisiae deletion strains, locus YPL078C, strain atp4, stronger effect = lower value 0.998 | S. cerevisiae deletion strains, locus YPL106C, strain sse1, stronger effect = lower value 1 | S. cerevisiae deletion strains, locus YPL240C, strain hsp82, stronger effect = lower value 0.995 | S. cerevisiae deletion strains, locus YPL241C, strain CIN2, stronger effect = lower value 0.988 | S. cerevisiae deletion strains, locus YPL256C, strain CLN2, stronger effect = lower value 1 | S. cerevisiae deletion strains, locus YPR119W, strain clb2, stronger effect = lower value 0.998 | S. cerevisiae deletion strains, locus YPR141C, strain kar3, stronger effect = lower value 0.996 | S. cerevisiae deletion strains, locus YPR163C, strain tif3, stronger effect = lower value 1.01 | S. cerevisiae deletion strains, locus YPR167C, strain met16, stronger effect = lower value 1 | S. cerevisiae deletion strains, strain wtn01, stronger effect = lower value 0.996 | S. cerevisiae strains, strain wild type, stronger effect = lower value 0.975
